High-throughput results as filed in PubChem.
ABHD5 PLIN5 PPI = blocks binding of human ABHD5 to perilipin-5 | hit rate 0.78% among 360,000 | Split G. princeps luciferase complementation, luminescence, 4 h | inhibition, % at 4 µM | AID 602281 | Q00G26+Q8WTS1;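 active means inhibition above the mean inhibition across every tested compound plus 3 SD, cut at about 22% in these data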
Target sequence (Q00G26 whole entry, looked up): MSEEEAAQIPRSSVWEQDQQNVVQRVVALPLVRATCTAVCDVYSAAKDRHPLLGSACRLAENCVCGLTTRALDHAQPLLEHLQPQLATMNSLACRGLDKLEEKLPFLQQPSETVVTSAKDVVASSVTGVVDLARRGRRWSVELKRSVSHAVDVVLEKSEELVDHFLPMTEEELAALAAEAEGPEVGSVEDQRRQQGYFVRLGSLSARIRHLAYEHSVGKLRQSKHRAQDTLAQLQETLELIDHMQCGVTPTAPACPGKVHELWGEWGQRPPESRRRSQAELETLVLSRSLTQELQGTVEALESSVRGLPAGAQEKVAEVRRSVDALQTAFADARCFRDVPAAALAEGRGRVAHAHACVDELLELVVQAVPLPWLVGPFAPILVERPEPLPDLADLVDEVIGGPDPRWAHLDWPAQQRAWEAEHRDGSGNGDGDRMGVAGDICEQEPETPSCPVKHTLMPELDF
Target sequence (Q8WTS1 whole entry, looked up): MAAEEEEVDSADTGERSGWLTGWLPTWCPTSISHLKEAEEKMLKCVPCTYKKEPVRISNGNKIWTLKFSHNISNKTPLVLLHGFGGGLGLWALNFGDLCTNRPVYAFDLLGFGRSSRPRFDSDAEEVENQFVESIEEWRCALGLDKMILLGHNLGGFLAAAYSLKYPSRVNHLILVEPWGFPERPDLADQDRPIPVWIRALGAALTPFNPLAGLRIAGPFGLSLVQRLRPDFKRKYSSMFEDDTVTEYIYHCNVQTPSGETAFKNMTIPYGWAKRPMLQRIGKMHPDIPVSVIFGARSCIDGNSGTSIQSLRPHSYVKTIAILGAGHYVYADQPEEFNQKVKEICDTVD
MITF TRPM1 inh = MITF TRPM1 promoter inhibition in SK-MEL-5 cells; SK-MEL-5 TRPM1 promoter luciferase, 24 h; inhibition, % at 12.5 µM; hit rate 0.83% among 330,000; AID 488899;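 active means mean inhibition across replicates of 60% or more, whatever share of single replicates reaches that level; inconclusive means some that reach 60%, reason not given; inactive means mean inhibition across replicates below 60%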
KKLEB cytotox = reduces viability of KKLEB cystic fibrosis airway cells; hit rate 0.36% among 360,000; activity change (cytotoxicity), % at 5 µM; KKLEB CF airway cells viability, ATPlite luminescence, overnight; hits give low values; cells stimulated with P. aeruginosa culture filtrate;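 active means corrected activity change at or below -50% at 5 µM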
CF NFkB block = cystic fibrosis NF-kB activation inhibition; hit rate 0.86% among 360,000; AID 588850; inhibition, % at 5 µM; KKLEB NF-kB-GFP reporter, PAF-induced, GFP fluorescence overnight;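 active means at least 50% inhibition at 5 µM, scaled per plate between neutral and stimulator controls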;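 further: PAF is a Pseudomonas aeruginosa culture filtrate used as stimulus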
HIF-2a inh = inhibitors of HIF-2a; hit rate 0.72% among 360,000; AID 624352; inhibition, % at 18.8 µM; 786-0 RCC cells HIF-2a reporter, luciferase luminescence, overnight;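 active means inhibition of the luminescence signal of 40% or more relative to plate controls, in a single-dose primary screen at 18.75 µM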
Peg3 promoter = reduces Peg3 promoter-driven luciferase expression in HeLa; HeLa PEG-Prom luciferase reporter, luminescence, overnight; hit rate 1.7% among 360,000; inhibition, % at 20 µM; AID 588405;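 active means inhibition of at least 50% at 20 µM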
Mdm2-MdmX confirm = confirmation of inhibitors of human Mdm2/MdmX interaction, set 2 | shares compounds with HIF-2a inh | SaOS-2 split-luciferase Mdm2/MdmX complementation, luminescence | inhibition, % at 8 µM | hit rate 99% among 740 | AID 504601;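 active means mean inhibition of the luminescence signal across two replicates at or above 26 percent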
HIF-2a inh conf = HIF-2a inhibition, single concentration confirmation; 786-0 RCC cells, HIF-2a luciferase reporter luminescence, overnight; hit rate 56% among 1,800; inhibition, % at 18.8 µM; shares compounds with HIF-2a inh;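 active means mean inhibition across four replicates of at least 40 percent at the single tested concentration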
HIF-1a counter = counter-screen for HIF-2a inhibitors: HIF-1a inhibition in MiaPaCa-2 cells; shares compounds with HIF-2a inh; MiaPaCa-2 HIF-1a luciferase reporter, desferoxamine, overnight; inhibition, % at 18.8 µM; hit rate 72% among 1,800; AID 651589;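 active means mean inhibition of the reporter signal across four replicates at the single tested dose of 50% or more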
Of the large screens only hits and unclear results are named; the others gave an inactive call (follow-up assays come after a bar, where shown). Most compounds without a hit are left out; they make up all but 3% or so of the library.

C[C@H]1CN(C2CCCCC2)C(=O)[C@@H]1CC(=O)Nc1ccccc1	none (no result: MITF TRPM1 inh)
CC(=O)SC(C[N+](=O)[O-])c1cn(C(C)=O)c2ccccc12 (stereo not given)	MITF TRPM1 inh 106, HIF-2a inh 46, Peg3 promoter 106 | HIF-2a inh conf 96 | HIF-1a counter 86
COc1cc(OC)cc(-c2nnc(Nc3nc4c(F)cccc4s3)o2)c1	HIF-2a inh 71.6 | HIF-2a inh conf 84.5 | HIF-1a counter inactive
O=C(NC1CCCCC1)c1n[nH]c2c1CCCCC2	HIF-2a inh 44, Peg3 promoter 56 (no result: MITF TRPM1 inh) | HIF-2a inh conf 75 | HIF-1a counter 74
CC(C)(C)c1ccc(C(O)CCCN2CCC(C(O)(c3ccccc3)c3ccccc3)CC2)cc1 (stereo not given)	MITF TRPM1 inh 94, HIF-2a inh 97, Peg3 promoter 96 | HIF-2a inh conf inactive | HIF-1a counter 108
COC(=O)c1cc(=O)n(Cc2ccc3c(c2)OCO3)c(=Nc2ccccc2)s1	none (no result: MITF TRPM1 inh)
CCOC(=O)Cn1c(C)[n+](CC(=O)c2ccccc2)c2ccccc21	none
CC(=O)Nc1ccc(OCc2cccc3ccccc23)cc1	HIF-2a inh 88 | HIF-2a inh conf 97 | HIF-1a counter 90
COc1cc(C(C[N+](=O)[O-])c2c(-c3ccccc3)cc3ccccn23)cc(OC)c1OC (stereo not given)	HIF-2a inh 43 | HIF-2a inh conf inactive | HIF-1a counter 68
COC(=O)[C@H](C)N(Cc1ccc(Cl)c(Cl)c1)S(=O)(=O)CCNC1CCCC1	none
CC(=O)Nc1ccc(OCc2cccc([N+](=O)[O-])c2)cc1	none
CCCc1ccc(Oc2cc(NN3CCCCC3)c([N+](=O)[O-])cc2[N+](=O)[O-])cc1	none
Cc1oc(-c2ccc(Cl)cc2)nc1CN1CCC(C(=O)NCCCN2CCCC2=O)CC1	none
COc1ccccc1NC(=O)c1ccc[n+]([O-])c1	none
[2H]C(CCOS(N)(=O)=O)c1ccc(C(C)(C)C)cc1 (stereo not given)	MITF TRPM1 inh 83, HIF-2a inh 57, Peg3 promoter 59 | HIF-2a inh conf 63 | HIF-1a counter inactive
COC(=O)c1cccc(NC(=O)NC(=O)c2ccccc2Cl)c1	HIF-2a inh 57 | HIF-2a inh conf 64 | HIF-1a counter inactive
C[N+](C)(C)C(Cc1ccccc1)C(=O)[O-] (stereo not given)	none
CCCN(Cc1nnc(-c2cccs2)o1)C(=O)CN1C(=O)NC2(CCC(C)CC2)C1=O (stereo not given)	none
CC(C)(C)c1ccc(-c2noc(CCC(=O)Nc3cccnc3)n2)cc1	MITF TRPM1 inh 79.0, HIF-2a inh 92.0 | HIF-2a inh conf 96.4 | HIF-1a counter inactive
CN(C)CCCNc1c2ccccc2nc2ccccc12	MITF TRPM1 inh inconclusive, Peg3 promoter 102.0 | Mdm2-MdmX confirm 102.0
S=C(N/N=C/c1ccc2ncccc2c1)Nc1ccccc1	HIF-2a inh 48.2 | HIF-2a inh conf inactive | HIF-1a counter 63.0
CS(=O)c1nc(-c2ccc(Br)cc2)cc(-c2ccccc2)c1C#N (stereo not given)	MITF TRPM1 inh 78.0, HIF-2a inh 88.1, Peg3 promoter 106.0 | HIF-2a inh conf inactive | HIF-1a counter 97.6
COc1ccc(-n2nnnc2C(c2cccc3ccccc23)N2CCN(C/C=C/c3ccccc3)CC2)cc1 (stereo not given)	none (no result: MITF TRPM1 inh)
CC(C)C[C@@H](CN1CCCC1CN1C(=S)NC[C@@H]1Cc1ccc(O)cc1)N1C[C@H](Cc2ccccc2)N(CC2CCCCCC2)C1=S (stereo not given in full)	none
COc1ccc(C)cc1S(=O)(=O)N(CC(=O)NC1CCCC1)c1ccc(F)cc1	none
CN1CCN(CC(=O)N2CCn3c4c(c5cc(C6CCCCC6)ccc53)CCCC42)CC1 (stereo not given)	ABHD5 PLIN5 PPI 23.3, MITF TRPM1 inh 64.6, Peg3 promoter 105.5 | Mdm2-MdmX confirm 103.5
Cc1ccc(Cn2ccsc2=NC(=O)CCl)cc1	KKLEB cytotox -92.3, CF NFkB block 93.8 | Mdm2-MdmX confirm 103.0
Nc1nc(SCc2ccc(Cl)cc2Cl)n[nH]1	none
CC(C)C(N)c1csc(NC(=O)Nc2cccc(Cl)c2)n1 (stereo not given)	none (no result: MITF TRPM1 inh)
COCCN(C)Cc1nc(C(c2ccccc2)c2ccccc2)no1	none
CC(C)C[C@@H](CN1CCC[C@@H]1CN1C(=O)C(=O)NC[C@@H]1Cc1ccccc1)N1C[C@H](Cc2ccccc2)N(CC2CCCCCC2)C(=O)C1=O	HIF-2a inh 79.5, Peg3 promoter 54.7 | HIF-2a inh conf inactive | HIF-1a counter 104.8
N#CCOC(=O)C1CCN(S(=O)(=O)c2ccc3c(c2)OCCO3)CC1	none
COc1cccc(-c2nnc(SCc3ccc(C#N)cc3)n2Cc2ccco2)c1	HIF-2a inh 44 | HIF-2a inh conf inactive | HIF-1a counter inactive
CS(=O)(=O)c1ccc(S(=O)CC(=O)OCc2ccccc2)c([N+](=O)[O-])c1 (stereo not given)	ABHD5 PLIN5 PPI 40, MITF TRPM1 inh 83, CF NFkB block 89, HIF-2a inh 91, Peg3 promoter 110 | HIF-2a inh conf 52 | HIF-1a counter 106
CCOC(=O)C/C(N)=N/N(C)c1ncc(C(F)(F)F)cc1Cl	none
Cc1cccc(NC(=O)CNC(=O)Cn2ncc(Cl)c(Cl)c2=O)c1C	MITF TRPM1 inh 84.7, KKLEB cytotox -61.2, CF NFkB block 91.7, HIF-2a inh 83.7, Peg3 promoter 94.8 | Mdm2-MdmX confirm 103.2
Cc1cc(N2CCC(C)CC2)c(F)cc1[N+](=O)[O-]	none
CC(C)(C)c1ccc(-c2noc(CCC(N)=O)n2)cc1	MITF TRPM1 inh 70.9, HIF-2a inh 86.8 | HIF-2a inh conf 94.0 | HIF-1a counter inactive
O[C@@H]1[C@@H](O)C=C2CCN3Cc4cc5c(cc4[C@H]1C23)OCO5 (stereo not given in full)	MITF TRPM1 inh 63, CF NFkB block 57, HIF-2a inh 51, Peg3 promoter 63 | HIF-2a inh conf 40 | HIF-1a counter 103
CC(=O)Nc1ccc(NC(=O)c2cccc(C(=O)OC(C)C)n2)cc1	none
Cc1ccc(N2C(=O)CSC2c2ccc3c(c2)OCO3)cc1 (stereo not given)	none
COc1ccc(N=C2S/C(=C\c3ccc(Cl)c([N+](=O)[O-])c3)C(=O)N2CCN(C)C)cc1	HIF-2a inh 79, Peg3 promoter 105 | HIF-2a inh conf inactive | HIF-1a counter 101
CCCNC(=O)c1ccccc1NS(=O)(=O)c1ccc(OC)c(OC)c1	none
